# Measurements published in the supplement of paper PMC10338343.
# ± gives the standard deviation.
# Test system: MILI (PIWIL2) piRISC loaded with L1MC piRNA (26 nt)
# Experiment: pre-steady-state target cleavage rate (min^-1); guide: L1MC piRNA 5'p-UAACUAAAUACUAUGCAAGCUGUAGG; MIWI and MILI are mouse PIWI proteins and EfPiwi is from a freshwater sponge; tags in brackets are library labels; higher = faster piRNA-guided slicing of the target
# Summary of the method: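 Three pooled Cleave-'n-Seq trials supplied the data, with k3 capped at 0.0001 min^-1. In each, […] transcribed, DNA-blocked target RNA library and 1 nM active affinity-purified piRISC with one synthetic guide reacted in HEPES–potassium acetate buffer at 33 °C for 0–8 or 0–960 min, with or without 500 nM GTSF1 partner protein. Uncleaved targets were sequenced and normalised to depth and to weakly complementary targets. A burst-and-steady-state fit provided the pre-steady-state cleavage rate.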
# [1] = auxiliary factor: 500 nM mouse GTSF1
# [2] = auxiliary factor: none (no GTSF1)
# 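Also: 1 nM active piRISC with 0.1 nM target library at 33 °C single turnover.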
Sequence,pre-steady-state target cleavage rate [1],pre-steady-state target cleavage rate [2]
UCCUGGUCACAGCUUGCAUAGUAUUUAGUUA,0.239 ± 0.018,0.0126 ± 0.0051
UCCUCCUACAGCAUGGAUAGUAUUUAGUUA,0.269 ± 0.014,0.00942 ± 0.0022
UCCUGGAUGUCGAAGUAUAGUAUUUAGUUA,0.0142 ± 0.004,0.00325 ± 0.002
UCCUGGAUGUCGAAGCAUAGUAUGUUAGUUA,0.0233 ± 0.0059,0.00487 ± 0.0021
UCCUGGAUCAGCUAGCAUAGAAUUUAGUUA,0.0367 ± 0.0066,0.00247 ± 0.0025
UCCUGGAUGUGCUUGGUUAGUAUUUAGUAA,0.149 ± 0.026,0.0127 ± 0.003
UCCUGGAUGUCGUUGGAUACUAUUUAGUUA,< 0.0001,< 0.0001
UCCUGGAUGUCGAUGCCUAGUAUUUAGUUA,0.0127 ± 0.0028,0.00351 ± 0.0023
UCCUCCUACAGCUUCGUUAGUAUUUAGUUA,0.221 ± 0.013,0.00396 ± 0.0017
UCCUGGAUGUGCUUGCAUAGUUUUUAGUAA,0.0109 ± 0.0049,0.00391 ± 0.0027
UCCUGGAUGUGCUUGCUUACUAUUUAGUUA,0.0117 ± 0.005,0.00477 ± 0.0024
UCCUGGUACAGCUUGCAUUGUUUUUAGUUA,0.0201 ± 0.0095,0.00647 ± 0.0034
UCCUGGAUGUCGUUGCAUAGUAUUUUAGUUA,0.125 ± 0.02,0.00632 ± 0.0029
UCCUGGUACAGCUUGCAUUGAAUUUAGUUA,0.047 ± 0.015,0.00399 ± 0.0037
UCCUCCUACAGCUUGCAUUGAAUUUAGUUA,0.0267 ± 0.008,0.00236 ± 0.0021
UCCUGGAUGUGCUUGCAUAGUUAUUAGUUA,0.00903 ± 0.0055,0.00639 ± 0.0025
UCCUGGUACAGCUACGAUAGUAUUUAGUUA,0.15 ± 0.016,0.00343 ± 0.0026
UCCUGGAUCAGCUUGCAUUGUAUAUAGUUA,0.183 ± 0.018,0.00663 ± 0.0022
UCCUGGUACAGCUUGCAAUGUAUUUAGUUA,0.0755 ± 0.013,0.0121 ± 0.0029
UCCUGGAUGUCCUUGCUUAGUAUAUAGUUA,0.0347 ± 0.0085,0.0039 ± 0.0023
UCCUGGUACAGCUUCCUUAGUAUUUAGUUA,0.288 ± 0.052,0.00854 ± 0.0031
UCCUGCUACAGGUUGCAUAGUAUUUAGAUA,0.114 ± 0.033,0.00283 ± 0.0027
UCCUGGAUGUGCUUGAUAGUAUUUAGUUA,0.00721 ± 0.0036,0.00463 ± 0.002
UCCUGGUACAGCUUGGUUAGUAUUUAGUAA,0.159 ± 0.038,0.01 ± 0.0031
UCCUGGAUGUCGUUGCAUAGUAAUUUGUUA,0.00776 ± 0.005,0.00315 ± 0.0027
UCCUGGAUGAGCUAGGAUAGUAUUUAGUUA,0.131 ± 0.021,0.00494 ± 0.0027

Sequence,pre-steady-state target cleavage rate [1],pre-steady-state target cleavage rate [2]
UCCUGGAUCAGCAUGCAUAGUAUUUUGUUA,0.16 ± 0.021,0.00405 ± 0.0024
UCCUGGAUGUCGAUGGAUAGUAUUUAGUUA,0.0431 ± 0.0076,0.00383 ± 0.0027
UCCUGGAUGUGCUUGCAUUGUAUAUAGUUA,0.0696 ± 0.012,0.00543 ± 0.0026
UCCUCCAACUGCUUGCAUAGUAUUUAGUUA,0.256 ± 0.017,0.00659 ± 0.0019
UCCUGGAUGUCCUUGGAUAGUAUUAAGUUA,0.207 ± 0.037,0.00484 ± 0.0024
UCCUGGAUGUCCAUGCAUAGUUUUUAGUUA,0.0166 ± 0.0043,0.00362 ± 0.0023
UCCUGGAUGUCCUUGCAUAGUAUAAAGUUA,0.0673 ± 0.015,0.00312 ± 0.0028
UCCUGGUACAGCUUGCAUAUGUAUUUAGUUA,0.00566 ± 0.0049,0.00451 ± 0.0033
UCCUGCUACAGCUAGCAAAGUAUUUAGUUA,0.137 ± 0.012,0.00463 ± 0.0024
UCCUGGAUCAGCUUGAUAGUAUUUAGUUA,0.0575 ± 0.0091,0.00451 ± 0.002
UCCUCCUGACAGCUUGCAUAGUAUUUAGUUA,0.217 ± 0.018,0.00896 ± 0.0026
UCCUGGAUGUCCUAGCAUAGUAUUUAGUUA,0.0817 ± 0.015,0.00379 ± 0.002
UCCUGCUACAGCUUGCAUAGUAUAAAGUUA,0.198 ± 0.025,0.00349 ± 0.0022
UCCUGGAUGUCGUUGCAUAGUAUUUAGUA,0.148 ± 0.022,0.00424 ± 0.0026
UCCUGGAUCAGCUUGCAUAGUUAUUAGUUA,0.0248 ± 0.01,0.00466 ± 0.0024
UCCUGGAUGUCCUAGCAUAGUAAUUAGUUA,0.0282 ± 0.01,0.00305 ± 0.0025
UCCUGGAACAGCAACCAUAGUAUUUAGUUA,0.152 ± 0.018,0.00431 ± 0.0018
UCCUGGAACACGAUGCAUAGUAUUUAGUAA,0.0953 ± 0.013,0.00313 ± 0.0029
UCCUGGAUGAGCUUGGAUAGUAUUUAGUUA,0.163 ± 0.011,0.00612 ± 0.0024
UCCUGGAUGUGGAAGCAUAGUAUUUAGUAA,0.0306 ± 0.0062,0.00424 ± 0.0024
UCCUGGAUGUCGUUGCAUACUAUUUAGUUA,0.0161 ± 0.0052,0.00383 ± 0.002
UCCUGGAUGUGCUUGCAUACAAUUUAGUUA,0.00405 ± 0.0039,0.0028 ± 0.0024
UCCUGGAUGUGCUUGGUUAGUAUUUAGUUA,0.0978 ± 0.017,0.01 ± 0.0025
UCCUGGAUGAGGAUGCAUAGUAUUUAGUAA,0.116 ± 0.029,0.00444 ± 0.002
UCCUGGAUGUGCUAGCAUAGUAUUUAGUAA,0.12 ± 0.017,0.00339 ± 0.0027
UCCUGGAUGAGCUUGCAUAGUAUAAUGUUA,0.229 ± 0.061,0.00329 ± 0.0028
